An excerpt weighted towards active compounds, which were near 19% of everything screened.
DT40 TDP1 no CPT – qHTS for Inhibitors of human tyrosyl-DNA phosphodiesterase 1 (TDP1): qHTS in cells in absence of CPT; AID 686978, 2013; DT40 Tdp1-/- hTDP1 cells, no CPT, ATP luminescence, 48 h; 15% of 420,000 active; Potency, µM (highest dose often 46.2 µM), inactives show top-dose activity change, negative = growth inhibition, hits mostly inhibitors; further: potency means the concentration at half of the fitted maximal effect; nearly all actives have a fitted effect of over 55% in size
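Growth of hTDP1-complemented DT40 Tdp1-knockout cells is measured by ATP luminescence after at least 48 hr compound exposure at 37 °C, with DMSO substituting for the 20 nM CPT used in the parallel screen.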
IL-1B inflam inh – inhibitors of inflammasome signaling (IL-1 beta secretion) | THP-1 LPS/ATP IL-1B secretion, AlphaLISA, 16 h; stronger effect = lower value | activity change, % at 57.5 µM | 4.7% of 360,000 active | AID 743279; in the data active means activity change below about -50%; inconclusive means mostly about -30% to -49%
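THP-1 cells pretreated 1 hr with compounds (up to 57.5 uM final), then stimulated with LPS (250 ng/mL final) plus ATP (1.25 mM final); secreted IL-1B measured by AlphaLISA after 16 hr, decreased signal indicating inhibition.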
DT40 TDP1 CPT – DT40-hTDP1 cell growth loss with CPT | chicken DT40 Tdp1-/-;hTDP1 cells + 20 nM CPT, ATP luminescence, 48 h | Potency, µM (doses to about 46.2 µM), without a hit: at the top dose activity change, negative = growth inhibition, usual class: inhibitors | 12% of 420,000 active; further: potency means the concentration at half of the fitted maximal effect; nearly all actives have a fitted effect of over 55% in size
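Chicken DT40 Tdp1-/- cells complemented with human TDP1, 400 cells/well, exposed to compounds plus 20 nM camptothecin for at least 48 h at 37 C; viability read as ATP content by CellTiter-Glo luminescence.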
HT1080NT lethal – kills 2HG-producing HT-1080-NT fibrosarcoma cells; HT-1080-NT fibrosarcoma viability, CellTiter-Glo ATP luminescence, 48 h; Potency, µM (highest dose often 46.1 µM), inactives show top-dose activity, negative = less viability, actives largely listed as cytotoxic; 1.6% of 360,000 active; AID 686970;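 further: NT is the 2HG producing partner of a matched IDH1 knockdown line; potency means the concentration at half of the fitted maximal effect; 0% = DMSO-treated cells and -100% = media-only wells without cells; nearly all actives have a fitted effect of over 55% in size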
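Viability by CellTiter-Glo luminescence after 48 h compound exposure at 37C of HT-1080-NT cells (750/well, RPMI, 5% FBS). % activity scaled between DMSO wells and medium-only wells, then curve-fitted and categorized by curve class.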
ELG1 repair inh – inhibitors of ELG1-dependent DNA repair in HEK293T cells; HEK293T ELG1-luciferase reporter, luminescence, 16 h; DNA damage induced by 5-fluorouridine; Potency, µM (series often up to 46.1 µM), without a hit: top-dose activity change, negative = inhibition, hits mostly inhibitors; 2.3% of 330,000 active; further: potency means the concentration at half of the fitted maximal effect; nearly all actives have a fitted effect of over 55% in size
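In this reporter screen, reduction of luminescence relative to DMSO vehicle indicated activity. Compounds and 5-fluorouridine were added together to 2,000 cells per well, incubated for 16 hr at 37 °C, then developed with ONE-Glo.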
HT1080 IDH1KD tx – HT-1080 IDH1 knockdown cell toxicity (counter line) | HT-1080 IDH1 knockdown viability, ATP luminescence, 48 h | Potency, µM (top dose mostly 46.1 µM), inactives show top-dose activity, negative = toxicity, hits mostly cytotoxic | 2% of 360,000 active | AID 686971;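 further: potency means the concentration at half of the fitted maximal effect; 0% = DMSO wells and -100% = cell-free medium wells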
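IDH1KD HT-1080 cells, 750/well, RPMI + 5% FBS; compound pinned after 2 h settling; 48 h, 37 °C; CellTiter-Glo luminescence; % activity normalised to DMSO and no-cell wells; curves fitted, classed by r2 and efficacy.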
* marks the source's active call; other numbers are inactive results. Unless noted, the call rests on the fitted dose curve; in most records, active means well fitted curve in the direction sought with a large enough effect; inconclusive means small, poorly fitted or top-dose-only effect, or another doubt; inactive means no such curve, though single readings can be large; an effect the other way counts as inactive or inconclusive. Unless noted, on the % scale 0 is the no-effect control and ±100 the full control effect.

Screening Cc1ccc(S(=O)(=O)N2C(=O)CCC2C(N)=O)cc1 (configuration not stated) returned DT40 TDP1 no CPT inconclusive, IL-1B inflam inh -13.6, DT40 TDP1 CPT 5.7%, HT1080NT lethal -4.7%, ELG1 repair inh -1.1% and HT1080 IDH1KD tx 0.7%.
`CCc1ccc(/C=C2\SC(=S)N(CCC(=O)NCCCN3CCOCC3)C2=O)cc1` gave DT40 TDP1 no CPT inconclusive, IL-1B inflam inh -87.9*, DT40 TDP1 CPT inconclusive, HT1080NT lethal inconclusive, ELG1 repair inh 7.3% and HT1080 IDH1KD tx inconclusive.
`CCOC(=O)c1ccc(N2C(=O)C(O)=C(C(C)=O)C2c2ccccn2)cc1` (configuration not stated) gave DT40 TDP1 no CPT 0.4%, IL-1B inflam inh 13.0, DT40 TDP1 CPT 0.4%, HT1080NT lethal 6.5%, ELG1 repair inh inconclusive and HT1080 IDH1KD tx 3.5%.
For CCn1c(=O)c2cc(C(=O)NCCc3cc(OC)ccc3OC)sc2c2ccccc21 the results were DT40 TDP1 no CPT 8.2µM* and DT40 TDP1 CPT -2.5%.
For O=C(CN1CCN(S(=O)(=O)c2ccc(Cl)cc2)CC1)NCC1(N2CCOCC2)CCCCC1 the results were DT40 TDP1 no CPT -24.2%, IL-1B inflam inh -4.5, DT40 TDP1 CPT inconclusive, HT1080NT lethal -5.6%, ELG1 repair inh 7.2% and HT1080 IDH1KD tx -4.2%.
Screening CCC1OC(C)Cc2[nH][nH]c(=O)c21 (configuration not stated) returned DT40 TDP1 no CPT -18.9%, IL-1B inflam inh 0.0, DT40 TDP1 CPT -6.8%, HT1080NT lethal 24.3% and HT1080 IDH1KD tx 14.1%.
For O=C(NCCN1CCC(n2c(=O)[nH]c3ccccc32)CC1)c1ccc(F)c(F)c1 the results were DT40 TDP1 no CPT -35.5%, DT40 TDP1 CPT 0.326µM*, HT1080NT lethal -22.1% and HT1080 IDH1KD tx 0.7%.
Screening OC(CN1CCN(c2ccccn2)CC1)Cn1c2ccccc2c2ccccc21 (configuration not stated) returned DT40 TDP1 no CPT 8.2µM*, IL-1B inflam inh -5.0, DT40 TDP1 CPT 14.6µM*, HT1080NT lethal -29.7%, ELG1 repair inh inconclusive and HT1080 IDH1KD tx inconclusive.
`N#CCCN(CCC#N)C(=O)C1c2ccccc2Oc2ccccc21` gave DT40 TDP1 no CPT 3.9%, IL-1B inflam inh -1.8, DT40 TDP1 CPT 29.3%, HT1080NT lethal 3.9%, ELG1 repair inh 1.0% and HT1080 IDH1KD tx 4.5%.
For Cc1ccc(S(=O)(=O)N2CCCc3cc(NC(=O)c4ccc(C(F)(F)F)cc4)ccc32)cc1 the results were DT40 TDP1 no CPT 20.6µM* and DT40 TDP1 CPT inconclusive.
CC(C)OP(=O)(c1ccc(N(C)C)cc1)C(O)c1ccc(N(C)C)cc1 (configuration not stated) was read as DT40 TDP1 no CPT -16.0%, IL-1B inflam inh -2.2, DT40 TDP1 CPT 13.2%, HT1080NT lethal -0.8%, ELG1 repair inh -12.4% and HT1080 IDH1KD tx -1.8%.
CCC1Oc2ccccc2N(CC(=O)NCCCN2CCN(c3ccc(OC)cc3)CC2)C1=O (configuration not stated) was read as DT40 TDP1 no CPT -11.8%, IL-1B inflam inh -14.9, DT40 TDP1 CPT -4.9%, HT1080NT lethal -11.0%, ELG1 repair inh -4.0% and HT1080 IDH1KD tx -10.2%.
For CC(C)C[C@@H]1COc2cc(N3CC[C@H](O)C3)ccc2S(=O)(=O)N1 the results were DT40 TDP1 no CPT -5.0%, IL-1B inflam inh 49.8, DT40 TDP1 CPT -7.8%, HT1080NT lethal 17.0% and HT1080 IDH1KD tx 9.5%.
Screening COc1ccc(CCN2C(=O)c3oc4ccc(F)cc4c(=O)c3C2c2ccc(C(C)(C)C)cc2)cc1 (configuration not stated) returned DT40 TDP1 no CPT 3.26µM* and DT40 TDP1 CPT inconclusive.
`COc1cc(NC(=O)c2ccccc2OCc2ccccc2)cc(OC)c1OC` gave DT40 TDP1 no CPT 16.4µM*, IL-1B inflam inh 29.9, DT40 TDP1 CPT inconclusive, HT1080NT lethal -10.7%, ELG1 repair inh 16.4µM* and HT1080 IDH1KD tx -8.0%.
For CCNC(=S)N=Nc1c(O)n(Cc2ccc(Cl)cc2)c2ccccc12 the results were DT40 TDP1 no CPT inconclusive, IL-1B inflam inh -5.0, DT40 TDP1 CPT 16.4µM*, HT1080NT lethal inconclusive, ELG1 repair inh -26.8% and HT1080 IDH1KD tx inconclusive.
For COc1ccc(C(=Cc2cc(OC)c(OC)cc2[N+](=O)[O-])C(=O)O)cc1 the results were DT40 TDP1 no CPT 7.2%, IL-1B inflam inh 22.4, DT40 TDP1 CPT 10.7%, HT1080NT lethal -5.8% and HT1080 IDH1KD tx -8.0%.
Screening CCc1ccc(NC(=O)CN(c2ccc(C)cc2)S(=O)(=O)c2cccs2)cc1 returned DT40 TDP1 no CPT -18.8% and DT40 TDP1 CPT -17.5%.
Screening C#Cc1ccc([C@@H]2C=C(C(=O)Nc3ccccc3)O[C@H](OCC)[C@H]2CCCO)cc1 returned DT40 TDP1 no CPT 13µM*, IL-1B inflam inh inconclusive, DT40 TDP1 CPT 16.4µM*, HT1080NT lethal -3.1%, ELG1 repair inh inconclusive and HT1080 IDH1KD tx -11.3%.
For O=S(=O)(Nc1nc2ccccc2nc1N1CCN(c2ccccc2F)CC1)c1ccc(Cl)cc1 the results were DT40 TDP1 no CPT inconclusive, IL-1B inflam inh 39.7, DT40 TDP1 CPT inconclusive, HT1080NT lethal -8.2%, ELG1 repair inh 18.4µM* and HT1080 IDH1KD tx -17.0%.
Screening O=C(Nc1cccc(Cl)c1Cl)C1CC(=O)N(c2ccc(Br)cc2)C1 (configuration not stated) returned DT40 TDP1 no CPT -25.9%, IL-1B inflam inh -5.8, DT40 TDP1 CPT -16.1%, HT1080NT lethal inconclusive, ELG1 repair inh -29.2% and HT1080 IDH1KD tx inconclusive.
For CC(=O)[C@@]1(O)CC[C@H]2[C@@H]3C=C(Cl)C4=CC(=O)CC[C@]4(C)[C@H]3CC[C@@]21C the results were DT40 TDP1 no CPT -26.8% and DT40 TDP1 CPT inconclusive.
For CCOc1ccc(-c2[nH]ncc2Oc2cccc(OC)c2)c(O)c1 the results were DT40 TDP1 no CPT inconclusive, IL-1B inflam inh -4.9, DT40 TDP1 CPT inconclusive, HT1080NT lethal inconclusive, ELG1 repair inh -14.3% and HT1080 IDH1KD tx inconclusive.
`CN1CCN(C(=O)c2ccc3c(c2)N(Cc2cccc(Cl)c2)C(=O)c2ccccc2S3=O)CC1` (configuration not stated) gave DT40 TDP1 no CPT -13.5%, IL-1B inflam inh -3.2, DT40 TDP1 CPT -3.9%, HT1080NT lethal 2.6% and HT1080 IDH1KD tx 0.2%.
CCNc1nc(NC(C)(C)C)nc(Oc2ccc(=O)n(-c3ccccc3)n2)n1 was read as DT40 TDP1 no CPT 20.6µM*, IL-1B inflam inh 17.1, DT40 TDP1 CPT 16.4µM*, HT1080NT lethal -13.0%, ELG1 repair inh inconclusive and HT1080 IDH1KD tx -5.4%.
For CC(=O)Oc1ccc(OC(C)=O)c2c1CC(C)=C(C)C2 the results were DT40 TDP1 no CPT 13µM*, IL-1B inflam inh -26.9, DT40 TDP1 CPT 13µM*, HT1080NT lethal 0.5%, ELG1 repair inh -21.2% and HT1080 IDH1KD tx -5.2%.
